Screening results (PubChem BioAssay)
Arbovirus anti – antivirals against arbovirus infection, primary screen, cell-based, full library, 10K replicate subset | arbovirus infection cell-based antiviral screen | inhibition, % at 10 µM | 200,000 compounds, 0.37% hits; in the data active = inhibition above about 30%
WT yeast gro inh – growth inhibition of WT strain, primary screen, mitochondrial fusion inhibitor project, WT and mutant strains, chemical genetic; 190,000 compounds, 2.1% hits; mitochondrial fusion phenotypic screen; inhibition, % at 10 µM; in the data active = inhibition above about 58%; tested in S. cerevisiae
L major viab – Leishmania major promastigote growth inhibition, primary screen. Leishmania major promastigotes, resazurin fluorescence viability. inhibition, % at 10 µM. 200,000 compounds, 9% hits. AID 1063, 2008; in the data active = inhibition above about 50%;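 note: promastigotes grown with compound for 44 hours at 28 °C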
CHOP inh – inhibitors of CHOP promoter induction, primary screen, cell-based, unfolded protein response, luciferase reporter; CHO-K1 CHOP-promoter luciferase, tunicamycin-induced, 15-18 h; 220,000 compounds, 3.8% hits; AID 2732, 2010; inhibition, % at 10 µM;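 active = compounds that reduced the stress-induced luciferase reporter signal by more than about 70% of percent inhibition, limit read from the data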
Numbers stand for hits; - = inactive; . = no result shown. Compounds with a hit are over-represented: about 12% of the library has one in this group of screens.

SMILES	Arbovirus anti	WT yeast gro inh	L major viab	CHOP inh
CCCC(=O)Nc1ccc2oc(-c3ccncc3)nc2c1	-	-	-	-
CCOc1ccc(CN(C)CCc2ccccn2)cc1	-	-	-	-
c1ccc(-c2nc(-n3nc4ccccc4n3)nc3ccccc23)cc1	-	-	-	74
COc1ccc(C(c2c(O)ccc3ccccc23)N2CCOCC2)c(OC)c1 (centres undefined)	-	-	59.8	-
CC(=O)c1cc(N2CCC(C(=O)O)CC2)ccc1[N+](=O)[O-]	-	-	-	-
Cc1onc(NC(=O)CSCC(=O)O)c1Br	.	.	.	-
CCOc1ccccc1NC(=S)NNS(=O)(=O)c1c(C)cc(C)cc1C	-	-	-	-
C=CCn1c(SCC#N)nc2c(c1=O)C(C)(C)Cc1ccccc1-2	-	-	96.4	-
CC1CN(C2CCN(C(=O)c3ccccc3Cl)CC2)CC(C)O1 (centres undefined)	-	-	88	-
O=c1cc(N2CCCCC2)c(-c2ccccc2)nn1Cc1ccc(Cl)cc1Cl	-	72.8	-	-
Cc1ccc2c(c1)[C@@H]1CN(C)CC[C@@H]1N2S(=O)(=O)c1ccc(F)cc1	-	-	88	-
Cc1ccc(NC(=S)Nc2cccc3cnccc23)c(C)c1	-	69	-	-
c1ccc(-c2[nH]ncc2CN2CCN(Cc3ccc4c(c3)OCO4)CC2)cc1	.	.	.	-
COc1ccc(-c2cc(=O)oc3c(C)c(OC(=O)c4cccs4)ccc23)cc1	-	-	-	80
Clc1ccc(-c2nc3ccccc3nc2-c2ccccc2)cc1	-	-	-	74
CC1(C)COC(c2cccn2Cc2ccc(F)cc2Cl)=N1	-	-	-	85.4
COc1ccc(N2CCN(C(c3ccccc3)c3nnnn3Cc3ccc(F)cc3)CC2)cc1 (centres undefined)	-	-	66	-
O=C(Nc1ccc(S(=O)(=O)Nc2nccs2)cc1)c1ccc(N2C(=O)c3ccccc3C2=O)cc1	-	-	101	-
COc1cc2c(cc1OC)CN(C(=O)c1sc(-c3cnccn3)nc1C)CC2	.	.	.	-
N#Cc1ccccc1NC(=O)COC(=O)/C=C/c1cn(-c2ccccc2)nc1-c1ccc(Cl)cc1	-	-	-	-
COc1ccc(-n2c(-c3ccccc3)nnc2-c2ccc(Cl)cc2)cc1	-	-	-	-
O=C(CSc1nnc(-c2ccccc2)n1Cc1ccco1)Nc1ccc2c(c1)OCCO2	-	-	-	-
COc1ccc(N2CCN(C(c3ccccc3OC)c3nnnn3C3CCCC3)CC2)cc1 (centres undefined)	-	-	59	-
CCOC(=O)CC(NC(=O)c1cccc2c1C(=O)N(Cc1cccnc1)C2)c1ccc(OC(C)C)cc1 (centres undefined)	-	-	-	-
CN(C(=O)c1ccc(OC2CCN(CCc3ccccc3)CC2)cc1)C1CCCCC1	-	-	91	-
SMILES	Arbovirus anti	WT yeast gro inh	L major viab	CHOP inh
OCCC1CN(Cc2cccn2-c2ccccn2)CCN1C1CCCCC1 (centres undefined)	-	-	-	-
CCOC(=O)Cc1c(C)nc(SC)[nH]c1=O	-	-	-	-
CCOc1cc(CNCc2ccncc2)cc(Br)c1OCc1ccccc1F	-	-	91.6	-
COc1cccc(/C=C/C(=O)OCC(=O)Nc2ccc(N3CCOCC3)cc2)c1OC	-	-	-	-
CCOc1ccc2c(C)nc(NC3=NC(C)(C)C=C(C)N3)nc2c1	-	-	100.6	-
CCN1/C(=C\C=C(C(C)=O)C(C)=O)Sc2ccccc21	-	-	-	-
CCN(CC)c1nc2c3c(nc4c(c3c1C#N)CC(=O)N4c1ccc(Cl)cc1)NC(C)=N2	-	-	56	-
CCSc1nc2nn(-c3ccccc3)c(=O)c-2c2n1CCCCC2	-	-	-	-
Cc1cccc(N=Cc2[nH]c3ccc(Br)c(Cl)c3c2O)c1	-	-	-	90
Fc1cccc2sc(Nc3nnc(-c4ccco4)o3)nc12	-	-	-	-
COc1ccc(-c2cc(C(F)(F)F)nc(N3CCCCC3)n2)cc1OC	-	-	-	-
CC(C)(C)NC(=S)NC(=O)C12CC3CCC(CC(C3)C1)C2	-	70	-	-
OC(COC(c1ccc(Cl)cc1)c1ccc(Cl)cc1)CN1CCCC1 (centres undefined)	-	-	100	-
O=C(Cn1nc(Cc2cccnc2)c2ccccc2c1=O)N1CCN(C(=O)c2ccco2)CC1	-	-	73	-
N=c1n(CCO)c2ccccc2n1CCOc1ccc(Cl)cc1Cl	-	-	98	-
Cc1ccc(C)c(NC(=O)CN(C)C(=O)COc2ncnc3sccc23)c1	-	-	58	-
N#CC1=C(SCC(=O)Nc2cccc3cccnc23)NC(=O)C(C#N)C12CCCCC2 (centres undefined)	-	-	-	-
CCOC(=O)c1ccc(N2C(=O)c3n[nH]c(-c4ccco4)c3C2c2ccc([N+](=O)[O-])cc2)cc1 (centres undefined)	-	-	98	-
CCOC(=O)C1=C(C)NC(SCC(=O)OC)=C(C#N)C1c1ccc(C(=O)OC)cc1 (centres undefined)	-	-	-	-
COc1ccc(N2CCc3c(C)nc(SC)nc32)cc1	-	-	-	-
Cc1cc(C)c2sc(N(CCN(C)C)C(=O)c3cc(Cl)sc3Cl)nc2c1	-	-	-	-
CC(C)c1ccc(OCC(O)CN2CCN(c3ccccc3)CC2)cc1 (centres undefined)	-	-	87	-
CCOc1ccccc1NC(=O)c1cc(C(=O)c2cc(Br)ccc2O)coc1=N	-	-	-	72
O=C(NC1CCCC1)c1ncn[nH]1	-	-	-	-
CCOc1cc(NC(=S)NCCCN2CCOCC2)c(OCC)cc1NC(=O)C1CC1	-	-	-	-
SMILES	Arbovirus anti	WT yeast gro inh	L major viab	CHOP inh
CC(=O)Nc1cccc(NC(=O)CSc2nnnn2Cc2ccccc2)c1	-	75	-	-
O=C(O)C1CCN(C(=O)c2ccccc2Cl)CC1	-	-	-	-
COC(=O)/C=C1/SC(=NC(=O)c2ccc(F)cc2)NC1=O	.	.	.	-
O=c1c2ccccc2[nH]c(=S)n1C1CCCCC1	-	-	-	-
CCOc1cc(C2C(C#N)=C(N)OC(C)=C2C(C)=O)c(Br)c(Br)c1OC(C)C (centres undefined)	-	-	63.8	-
COc1cccc(OC)c1-c1nn2c(-c3cc(-c4ccccc4)n[nH]3)nnc2s1	-	-	61	.
COc1ccc(Nc2nc(-c3cccc([N+](=O)[O-])c3)nc3ccccc23)cc1	-	-	-	-
CC(=O)Nc1cccc(C(=O)/C=C/c2ccc(Br)cc2)c1	-	-	100	-
Cc1cc(C)cc(NS(=O)(=O)c2ccc(NC(=S)NC(=O)c3cccs3)cc2)c1	-	-	96	-
CCCCNCc1ccc(OCc2ccc(Cl)nc2)c(OC)c1	.	.	.	-
CCOc1ccccc1N1CCN(C2=C(NS(=O)(=O)c3cccs3)C(=O)c3ccccc3C2=O)CC1	-	-	99.4	71.3
Cc1cccc(/C=N\Nc2nnc(-c3ccccc3)c(=O)[nH]2)c1	-	-	68	-
